From the supplement of paper PMC10981050 come the findings set out here.

What all share (assay): cell viability relative to vehicle control; higher = less cytotoxic
Common to all, as to settings: 10 µM

The test system of one assay is K562. In outline: (§1)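 Four leukaemia lines, as CRISPR-edited mutant clones and isogenic wild-type clones, were tested against Selleck bioactive, kinase and epigenetic probe libraries after removal of identity-inconsistent compounds. Cells were exposed to a single 10 µM dose for 48 h, and CellTiter-Glo luminescence was then read. Viability was calculated relative to the on-plate vehicle control.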

The subject of the next assay is MARIMO. In outline:
as §1

The next assay relates to MOLM14. In outline: as §1
Another assay has as its system OCI-AML2. A digest of the protocol: as §1

Where “and” joins values, the source holds several entries; their conditions need not be identical. Identical values can stand only once.

For `COc1ccc2c3c1O[C@H]1C[C@@H](O)C=C[C@@]31CCN(C)C2` [Galanthamine], the cell viability (in general, a read-out of living cells in per cent, often relative to untreated cells) in the assay on K562 (SRSF2 genotype: SRSF2 P95H/wt) is 103% and 106%; in the assay with K562 (SRSF2 genotype: SRSF2 wt/wt), 99.9%; in the assay with MARIMO (SRSF2 genotype: SRSF2 P95H/wt) it was 102%; in the assay with MARIMO (SRSF2 genotype: SRSF2 wt/wt), 106%; in the assay on MOLM14 (SRSF2 genotype: SRSF2 P95H/wt) it was 97.9%; with MOLM14 (SRSF2 genotype: SRSF2 wt/wt), 105%. The results for the cell viability with OCI-AML2 (SRSF2 genotype: P95H/wt) and with OCI-AML2 (SRSF2 genotype: wt/wt) were 109% and 95%, respectively.

Take `O=C(O)CC(O)(CC(=O)OCc1ccc(O[C@@H]2O[C@H](CO)[C@@H](O)[C@H](O)[C@H]2O)cc1)C(=O)OCc1ccc(O[C@@H]2O[C@H](CO)[C@@H](O)[C@H](O)[C@H]2O)cc1` (stereo not given in full) [Parishin B]: the cell viability is 106% and 105% with K562 (SRSF2 genotype: SRSF2 P95H/wt); 109% with K562 (SRSF2 genotype: SRSF2 wt/wt); 103% in the assay on MARIMO (SRSF2 genotype: SRSF2 P95H/wt); 98.4% with MARIMO (SRSF2 genotype: SRSF2 wt/wt); 113% with MOLM14 (SRSF2 genotype: SRSF2 P95H/wt); 105% in the assay on MOLM14 (SRSF2 genotype: SRSF2 wt/wt). Moreover, the results for the cell viability in the assay on OCI-AML2 (SRSF2 genotype: P95H/wt) and with OCI-AML2 (SRSF2 genotype: wt/wt) were 99.6% and 100%, respectively.

As to `CN1CCN(CCCNc2ncc(Cl)c(-c3cc4c(C(=O)NC5CC5)cccc4s3)n2)CC1`, the cell viability in the assay with K562 (SRSF2 genotype: SRSF2 P95H/wt) was 97.4% and 98.7%; with K562 (SRSF2 genotype: SRSF2 wt/wt), 93.2%; in the assay with MARIMO (SRSF2 genotype: SRSF2 P95H/wt), 81.4%; in the assay with MARIMO (SRSF2 genotype: SRSF2 wt/wt), 85.8%; with MOLM14 (SRSF2 genotype: SRSF2 P95H/wt) it was 58.8%; in the assay on MOLM14 (SRSF2 genotype: SRSF2 wt/wt), 79.9%. Further, the cell viability is 68.8% with OCI-AML2 (SRSF2 genotype: P95H/wt) and 72.7% in the assay on OCI-AML2 (SRSF2 genotype: wt/wt).

Turning to `C[C@@]1(c2cc(-c3cncnc3)c(F)cc2F)CCSC(N)=N1`, the cell viability with K562 (SRSF2 genotype: SRSF2 P95H/wt) is 100% and 99.9%; in the assay on K562 (SRSF2 genotype: SRSF2 wt/wt), 100%; in the assay with MARIMO (SRSF2 genotype: SRSF2 P95H/wt), 104%; in the assay with MARIMO (SRSF2 genotype: SRSF2 wt/wt) it was 105%; in the assay on MOLM14 (SRSF2 genotype: SRSF2 P95H/wt), 92.2%; in the assay with MOLM14 (SRSF2 genotype: SRSF2 wt/wt), 102%. For the same compound, the figures for the cell viability in the assay with OCI-AML2 (SRSF2 genotype: P95H/wt) and in the assay with OCI-AML2 (SRSF2 genotype: wt/wt) were 100% and 99.2%, respectively.

Take `Cc1cc(SCc2sc(-c3ccc(C(F)(F)F)cc3)nc2C)ccc1OCC(=O)O`: the cell viability in the assay on K562 (SRSF2 genotype: SRSF2 P95H/wt) is 102% and 95.2%; with K562 (SRSF2 genotype: SRSF2 wt/wt), 96.7%; in the assay on MARIMO (SRSF2 genotype: SRSF2 P95H/wt) it was 92%; in the assay on MARIMO (SRSF2 genotype: SRSF2 wt/wt), 103%; with MOLM14 (SRSF2 genotype: SRSF2 P95H/wt) it was 87.6%; in the assay on MOLM14 (SRSF2 genotype: SRSF2 wt/wt) it was 97.3%. In addition, the cell viability is 90.4% with OCI-AML2 (SRSF2 genotype: P95H/wt) and 95.4% in the assay on OCI-AML2 (SRSF2 genotype: wt/wt).

As to `CCCCCCOC(=O)NC(=N)c1ccc(NCc2nc3cc(C(=O)N(CCC(=O)OCC)c4ccccn4)ccc3n2C)cc1` [BIBR-1048 (Dabigatran)], the cell viability is 67% and 66.3% in the assay with K562 (SRSF2 genotype: SRSF2 P95H/wt); 67.2% in the assay with K562 (SRSF2 genotype: SRSF2 wt/wt); 55.2% with MARIMO (SRSF2 genotype: SRSF2 P95H/wt); 55% in the assay on MARIMO (SRSF2 genotype: SRSF2 wt/wt); 0.49% with MOLM14 (SRSF2 genotype: SRSF2 P95H/wt); 0.53% with MOLM14 (SRSF2 genotype: SRSF2 wt/wt). Further, the cell viability in the assay on OCI-AML2 (SRSF2 genotype: P95H/wt) is 55%; with OCI-AML2 (SRSF2 genotype: wt/wt) it was 35.7%.

Regarding `CC1(C)S[C@@H]2[C@H](NC(=O)[C@H](N)c3ccc(O)cc3)C(=O)N2[C@H]1C(=O)O` [Amoxicillin sodium (Amox)], the cell viability with K562 (SRSF2 genotype: SRSF2 P95H/wt) is 99.4% and 102%; with K562 (SRSF2 genotype: SRSF2 wt/wt) it was 105%; with MARIMO (SRSF2 genotype: SRSF2 P95H/wt) it was 105%; in the assay on MARIMO (SRSF2 genotype: SRSF2 wt/wt) it was 109%; with MOLM14 (SRSF2 genotype: SRSF2 P95H/wt) it was 96%; in the assay with MOLM14 (SRSF2 genotype: SRSF2 wt/wt), 103%. In addition, the cell viability in the assay with OCI-AML2 (SRSF2 genotype: P95H/wt) stood at 105%; in the assay on OCI-AML2 (SRSF2 genotype: wt/wt), 93.4%.

`Cc1cc(F)c(C(=O)Nc2cccc(-c3nncn3C(C)C)n2)cc1-n1cnc(C2CC2)c1` [Selonsertib (GS-4997)]: the cell viability in the assay with K562 (SRSF2 genotype: SRSF2 P95H/wt) was 78.6% and 86.2%; in the assay on K562 (SRSF2 genotype: SRSF2 wt/wt), 82%; with MARIMO (SRSF2 genotype: SRSF2 P95H/wt), 57.1%; with MARIMO (SRSF2 genotype: SRSF2 wt/wt), 72.1%; in the assay on MOLM14 (SRSF2 genotype: SRSF2 P95H/wt), 63.5%; with MOLM14 (SRSF2 genotype: SRSF2 wt/wt), 68.5%. For the same compound, the cell viability in the assay on OCI-AML2 (SRSF2 genotype: P95H/wt) is 49.5%; with OCI-AML2 (SRSF2 genotype: wt/wt) it was 62%.

On to `CC(C[N+](C)(C)C)OC(N)=O` (stereo not given) [Bethanechol chloride], for which the cell viability in the assay with K562 (SRSF2 genotype: SRSF2 P95H/wt) is 97.9% and 102%; in the assay with K562 (SRSF2 genotype: SRSF2 wt/wt) it was 102%; with MARIMO (SRSF2 genotype: SRSF2 P95H/wt), 111%; in the assay on MARIMO (SRSF2 genotype: SRSF2 wt/wt), 112%; in the assay on MOLM14 (SRSF2 genotype: SRSF2 P95H/wt) it was 108%; with MOLM14 (SRSF2 genotype: SRSF2 wt/wt), 109%. The cell viability in the assay on OCI-AML2 (SRSF2 genotype: P95H/wt) is 109%; in the assay on OCI-AML2 (SRSF2 genotype: wt/wt), 98.2%.

Consider `CC(C)=CC(=O)O[C@H]1Cc2cc3ccc(=O)oc3cc2OC1(C)C` [Decursin], for which the cell viability is 89.5% and 93.4% in the assay on K562 (SRSF2 genotype: SRSF2 P95H/wt); 90% with K562 (SRSF2 genotype: SRSF2 wt/wt); 81.6% with MARIMO (SRSF2 genotype: SRSF2 P95H/wt); 88.5% with MARIMO (SRSF2 genotype: SRSF2 wt/wt); 91.1% in the assay on MOLM14 (SRSF2 genotype: SRSF2 P95H/wt); 92.5% in the assay with MOLM14 (SRSF2 genotype: SRSF2 wt/wt). Further, the cell viability in the assay on OCI-AML2 (SRSF2 genotype: P95H/wt) amounted to 83.7%; in the assay on OCI-AML2 (SRSF2 genotype: wt/wt), 87%.
